Results taken from PubChem BioAssay (NCI).
About 79,000 compounds went through this panel and 15% of them were active in at least one assay; those are over-represented in the sample as a whole. Activity calls are given as the source filed them. Rule as the data show it: active = growth inhibition above about 70%; inactive = the rest.

Experiments:
[1] = NCI Yeast Anticancer Drug Screen. Data for the rad50 strain (AID 155);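 also: 0% = growth of vehicle-only cultures of the same strain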; details: S. cerevisiae rad50 strain growth inhibition; at 50.0 µM; hits give high values
Method in brief: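 Growth of the mutant yeast was measured after compound exposure and referenced to vehicle-treated cultures.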

[2] = NCI Yeast Anticancer Drug Screen. Data for the mec2-1 strain (AID 157); details: S. cerevisiae mec2-1 strain, at 50.0 µM, hits give high values
Method in brief: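 Using mec2-1 yeast: add compound, measure growth, express inhibition versus vehicle-treated cultures.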

[3] = NCI Yeast Anticancer Drug Screen. Data for the sgs1 mgt1 strain (AID 161);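 also: 0% = growth of cultures given vehicle only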; details: S. cerevisiae sgs1 mgt1 strain, at 50.0 µM, hits give high values
Method in brief: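 Growth of a repair-deficient yeast mutant was monitored after compound treatment and expressed as inhibition relative to vehicle-treated cultures.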

[4] = NCI Yeast Anticancer Drug Screen. Data for the cln2 rad14 strain (AID 165);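 also: 0% = growth equal to vehicle treated cultures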; details: S. cerevisiae cln2 rad14 strain, at 50.0 µM, hits give high values
Method in brief: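 Yeast strain cln2 rad14, bearing defects in cell cycle control and DNA repair, serves as the test system; values reflect growth inhibition compared with vehicle.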

[5] = NCI Yeast Anticancer Drug Screen. Data for the bub3 strain (AID 167); details: S. cerevisiae bub3 mutant strain, at 50.0 µM, hits give high values
Method in brief: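 Whole-cell yeast assay. The mutant strain was incubated with compounds, and growth inhibition was determined by comparison with vehicle-treated cells.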

[6] = NCI Yeast Anticancer Drug Screen. Data for the mlh1 rad18 strain (AID 175); details: S. cerevisiae mlh1 rad18 strain growth inhibition; at 50.0 µM; hits give high values
Method in brief: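 Steps: expose repair-defective yeast to compound; measure growth; express inhibition against vehicle-treated controls.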

Measured: growth inhibition

Nc1ccc(N(S(=O)(=O)c2ccccc2)S(=O)(=O)c2ccccc2)c(Cl)c1
inactive: [2] 45.8% | [4] 39.5% | [5] 69%
active: [1] 77.3% | [3] 82% | [6] 78.7%

O=C1C=C2CCC(c3ccc(O)cc3)CC2CC1 (stereo unspecified)
inactive: [1] -3% | [2] 7.6% | [3] -1.6% | [4] 7.65% | [5] -0.45% | [6] -8%

O=C(O)C1CCC(=O)N1Cc1ccccc1 (stereo unspecified)
inactive: [1] 1.35% | [2] -5.5% | [3] -7.75% | [4] -18% | [5] -7.05% | [6] -8.35%

Cc1c[n+]2c(C)cccc2n1C
inactive: [1] 10.9% | [2] 27.9% | [3] 27.1% | [4] -26.2% | [5] -8.05% | [6] 3.65%

Cc1cc([N+](=O)[O-])ccc1NC(=O)C(Br)C(Br)C(=O)O (stereo unspecified)
inactive: [1] 31.1% | [2] 64.5% | [4] 15.8% | [6] 49.1%
active: [3] 75.9% | [5] 75.8%

O=C(N/N=C\c1ccc2c(c1)CCC2)c1cccc2ccccc12
inactive: [1] -5.9% | [2] 1.35% | [3] -11.9% | [4] -6.1% | [5] 10.2% | [6] -2.9%

CCCCCCC1CCC(O)CC1 (stereo unspecified)
inactive: [1] 22.6% | [2] 2.95% | [3] -8.05% | [4] -0.15% | [5] 12.3% | [6] 41.1%

CC(C)CC(O)(CC(C)C)C(CCC(=O)Nc1ccccc1)C(=O)Nc1ccccc1 (stereo unspecified)
inactive: [1] 26.1% | [2] 11.9% | [3] 1.9% | [4] -52.1% | [5] -8.5% | [6] 7.6%

OC1CCCCC1OC1CCc2ccccc2C1 (stereo unspecified)
inactive: [1] 19.1% | [2] 19.5% | [3] -5.25% | [4] 29.9% | [5] 50% | [6] 33.1%

COc1cc(C2c3cc4c(cc3OC(N3CCCC3)C2C)OCO4)cc(OC)c1OC (stereo unspecified)
inactive: [1] 22.4% | [2] -0.5% | [3] -2.9% | [4] 5.75% | [5] 3.1% | [6] 6.55%

CN(C)c1nc(-c2ccccc2)c(Cc2ccccc2)c(=O)o1
inactive: [1] -1.9% | [2] -4.15% | [3] 20.5% | [4] -4.25% | [5] 7.25% | [6] 7.8%

Cc1cc(Br)ccc1Br
inactive: [1] 34.6% | [2] 19.3% | [3] -1.75% | [4] -36.4% | [5] -4.3% | [6] 8.6%

NC1(C(=O)O)CCCc2ccccc21 (stereo unspecified)
inactive: [1] 13.3% | [2] 8.15% | [3] -1.1% | [4] -1.7% | [5] -12.6% | [6] 8.95%

CC(=O)CC(C)(C)NC(=S)Nc1ccc(O)cc1
active: [1] 99.7% | [2] 99.5% | [3] 99.8% | [4] 98.8% | [5] 99.8% | [6] 99.8%

O=C(N/N=C/c1cc(Br)cc(Br)c1O)c1ccccc1
inactive: [1] 3.85% | [2] -1.4% | [3] 11.3% | [4] 3.85% | [5] -2.05% | [6] 28.4%

O=C(NNC(=O)c1ccccc1Br)c1ccccc1Br
inactive: [1] -18.9% | [2] -48.8% | [3] -9.6% | [4] 0.45% | [5] -25.1% | [6] -18.1%

O=[N+]([O-])c1cccc(C(O)(C(F)(F)F)C(F)(F)F)c1
inactive: [1] -19.1% | [2] 6.2% | [3] 1.7% | [4] 24.1% | [5] 42.7% | [6] 14%

CCCCn1cnc2c(SCCNC(=O)N(C)N=O)ncnc21
inactive: [1] 6.3% | [2] -8.25% | [3] 10.3% | [4] -45.3% | [5] 3.5% | [6] -2.05%

O=C(NCCCl)Nc1ccc2c(c1)CCC2
inactive: [1] 1.55% | [2] 3.3% | [3] 1.55% | [4] -10.8% | [5] 10.8% | [6] 6.7%

O=C1NC(=S)N(c2ccccc2)C1=O
inactive: [1] -19.4% | [2] -7.65% | [3] -24.2% | [4] -30.2% | [5] -2.5% | [6] -11.8%

O=C(c1ccccc1)C1CC2C=CC1C2 (stereo unspecified)
inactive: [1] 4.3% | [2] -8.25% | [3] 2.4% | [4] 36.9% | [5] -0.7% | [6] 17.2%

N=C(N)SCc1ccc(Cl)cc1Cl (tested in a mixture with another compound)
inactive: [1] 34.1% | [2] 12.3% | [3] 6.35% | [4] 3.05% | [5] 7.9% | [6] 26.4%

CCCCC1(C(NC(=O)c2ccccc2Cl)c2ccncc2)C(=O)N(c2ccccc2)N(c2ccccc2)C1=O (stereo unspecified)
inactive: [1] 33.8% | [2] 15.8% | [3] 9.15% | [4] 6.35% | [5] 33.5% | [6] 41.5%

O=C(O)c1ccc(-c2c3ccc(=O)cc-3oc3cc(O)ccc23)cc1
inactive: [1] 18% | [2] -30.1% | [3] 6.05% | [4] 22.1% | [5] 23.9% | [6] 20.4%

COC1(OC)CC2OC1C1N=NN(C(=O)OC(C)(C)C)C21 (stereo unspecified)
inactive: [1] 28.1% | [2] 13.3% | [3] 6.8% | [4] 21.6% | [5] 16.8% | [6] 31.4%

CC(C)C(=O)Nc1ccccc1
inactive: [1] 2.9% | [2] -11.9% | [3] 2.7% | [4] -25.6% | [5] -13.6% | [6] 15.6%

CCOC(=O)C(C(=O)OCC)n1c(=O)c2c(ncn2C)n(C)c1=O
inactive: [1] 13.2% | [2] -0.55% | [3] -16.8% | [4] 16.1% | [5] 13% | [6] 10.3%

CC(=O)c1cccc(C)n1
inactive: [1] 29.8% | [2] -6.05% | [3] 22.1% | [4] 18.2% | [5] 10.9% | [6] 36.7%

CCCCCCCCCCCCCCCCCC(=O)N/N=C/c1ccccc1
inactive: [1] 1% | [2] -2.8% | [3] 12% | [4] 2.95% | [5] -1.5% | [6] -5.55%

C=C(c1ccccc1)c1cccc2ccccc12
inactive: [1] -2.45% | [2] 3.45% | [3] -4.9% | [4] 19.9% | [5] -11.7% | [6] 6.55%

CC1(C(Cl)(Cl)Cl)C=C/C(=N\O)C(Cl)=C1 (stereo unspecified)
inactive: [1] -2.3% | [2] -10.7% | [3] -1.9% | [4] 4.95% | [5] -8.9% | [6] -7.75%

C=C(CC(=O)OC)C(=O)OC
inactive: [1] 12.3% | [2] -2.9% | [3] 8.45% | [4] 7.8% | [5] 4.15% | [6] 9.45%

Cc1cc2c(c3ccccc13)C(O)c1ccccc1-2 (stereo unspecified)
inactive: [1] -7.85% | [2] 5.95% | [3] 1.5% | [4] -15.4% | [5] 3.85% | [6] -9.25%

CCOc1c(N=Nc2ccccc2C)c(-c2ccccc2)nn1C(N)=S
inactive: [1] 8.25% | [2] 6.85% | [3] 5.4% | [4] 25.4% | [5] -3.5% | [6] 8.25%

NC(=O)c1csc(C2OC(CO)CC2O)n1 (stereo unspecified)
inactive: [1] 4.55% | [2] -2.95% | [3] -2.45% | [4] -6% | [5] 0.2% | [6] -2.1%

Nc1ccc[nH]c1=O
inactive: [1] 15.7% | [2] 4% | [3] 19.6% | [4] 8.8% | [5] 20.7% | [6] -12.4%

C=CCSc1nc2ccc(NC(C)=O)cc2s1
inactive: [1] 42.8% | [2] 10.2% | [3] 7.8% | [4] 19.3% | [5] 20% | [6] 16.7%

O=C(Nc1cccc(C(=O)Nc2ccc3cc(S(=O)(=O)O)cc(S(=O)(=O)O)c3c2)c1)Nc1cccc(C(=O)Nc2ccc3cc(S(=O)(=O)O)cc(S(=O)(=O)O)c3c2)c1
inactive: [1] 6.8% | [2] 34.1% | [3] 9.25% | [4] -3% | [5] 3.65% | [6] 33%

Cc1cc(C)c(OC(=O)c2ccc(C(=O)Oc3c(C)cc(C)cc3C)cc2)c(C)c1
inactive: [1] 13.8% | [2] -1.65% | [3] -4.85% | [4] 0.25% | [5] -1.6% | [6] 14.9%

CC(C)(C)C1=CC(=O)C(C#N)(C(C)(C)C)C1=O (stereo unspecified)
inactive: [1] 11.2% | [2] -5.7% | [3] 7.15% | [4] -36% | [5] 1.6% | [6] 6.55%

CC(C)c1ccc(Cc2ccc(C(C)C)c(NC(=O)C(=O)Cc3cnc4ccccc4n3)c2C(C)C)c(C(C)C)c1NC(=O)C(=O)Cc1cnc2ccccc2n1
inactive: [1] -28.4% | [2] -18.4% | [3] -24.9% | [4] 14.3% | [5] -13.2% | [6] -28.8%
